Most compounds without a hit are left out; they make up all but 3.8% or so of the library.
PAFAH2 inh = PAFAH2 enzyme inhibitors, primary screen, biochemical, fluorescence polarization, human; inhibition, % at 3.39 µM; actives 0.99% (n = 340,000); recombinant PAFAH2, FP-rhodamine activity probe;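 active means inhibition above the mean over all tested compounds plus 3 SD, cut at about 30% in these data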;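 further: inhibitors block probe labeling of enzyme so polarization drops; 0% = enzyme with DMSO and 100% = wells lacking PAFAH2 protein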
pPAFAH FP inh = pPAFAH enzyme inhibitors, primary screen, biochemical, fluorescence polarization, human; actives 1.5% (n = 330,000); recombinant pPAFAH, FP-rhodamine probe fluorescence polarization; AID 463082, 2010; inhibition, % at 3.39 µM; Platelet-activating factor acetylhydrolase (Homo sapiens), Q13093;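 active means inhibition above the mean inhibition across the screen plus 3 SD, cut at about 25% in these data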;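 further: inhibitors block binding of the rhodamine activity-based probe so polarization drops; 0% = enzyme with DMSO and 100% = wells lacking pPAFAH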
PAFAH1B2 inh = PAFAH1B2 enzyme inhibitors, primary screen, biochemical, fluorescence polarization, human | recombinant PAFAH1B2, FP-rhodamine activity probe | inhibition, % at 3.39 µM | actives 1.2% (n = 340,000) | AID 492953, 2010;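 active means inhibition above the mean of all tested compounds plus 3 SD, cut at about 24% in these data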;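 further: 0% = enzyme with DMSO and 100% = wells lacking PAFAH1B2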
DSG3 Ab inh = inhibitors of pemphigus antibody binding to DSG3, primary screen, biochemical, bead-based, flow cytometry, scFv-GFP; Desmoglein-3 (Homo sapiens), P32926; DSG3-coupled beads, scFv-anti-DSG3-GFP binding; hits give low values; actives 0.48% (n = 310,000); binding (percent of control), % at 10 µM;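 active means binding more than 3 SD below its plate's average and above zero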;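 further: hits lower antibody fragment binding to DSG3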
PfM18AAP inh = PfM18AAP inhibitors, malaria aminopeptidase, primary screen, biochemical, QFRET, recombinant enzyme; M18 aspartyl aminopeptidase (Plasmodium falciparum 3D7); H-Glu-NHMec fluorogenic cleavage; inhibition, % at 7.35 µM; actives 1.2% (n = 290,000); AID 1822, 2009;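 active means inhibition above the campaign mean inhibition over all tested compounds plus 3 SD, cut at about 28% in these data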;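 further: 0% = plate median of test compound wells and 100% = 2 mM ZnCl2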
PAFAH1B3 inh = PAFAH1B3 enzyme inhibitors, primary screen, biochemical, fluorescence polarization, human | actives 0.28% (n = 340,000) | Platelet-activating factor acetylhydrolase IB subunit alpha1 (Homo sapiens), Q15102 | recombinant PAFAH1B3, FP-rhodamine probe | inhibition, % at 3.39 µM;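 active means inhibition above the screen-wide average of all tested compounds plus 3 SD, cut at about 25% in these data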;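 further: 0% = enzyme with DMSO only and 100% = wells lacking PAFAH1B3 protein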
pPAFAH FP conf = pPAFAH (PLA2G7) enzyme inhibitors, confirmation, biochemical, fluorescence polarization, human | AID 463230, 2010 | inhibition, % at 3.39 µM | shares compounds with pPAFAH FP inh | actives 72% (n = 2,300) | recombinant pPAFAH, FP-Rh probe fluorescence polarization;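 active means mean inhibition of the triplicate above the hit cutoff set for the earlier primary screen, cut at about 25% in these data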;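 further: 0% = enzyme with DMSO and 100% = wells lacking pPAFAH enzyme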
PAFAH2 confirm = PAFAH2 enzyme inhibitors, confirmation, biochemical, fluorescence polarization, human; recombinant PAFAH2, FP-rhodamine activity probe; inhibition, % at 3.39 µM; shares compounds with PAFAH2 inh; actives 65% (n = 2,300);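 active means mean inhibition over three repeats above a set limit taken from the earlier primary screen, cut at about 30% in these data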;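 further: inhibitor blocks binding of rhodamine activity probe so polarization falls; 0% = enzyme with DMSO and 100% = wells lacking PAFAH2 protein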
The depositor's hits bear a star.

For Nc1ccc(S(=O)(=O)Nc2nccs2)cc1N=Nc1ccccc1[N+](=O)[O-] the results were PAFAH2 inh 54*, PAFAH1B2 inh 14, DSG3 Ab inh 87, PAFAH1B3 inh 21 and PAFAH2 confirm 37*.
For COc1cccc(/C=C2\SC(=S)N(CCCC(=O)N3CCCC3)C2=O)c1 the results were PAFAH2 inh 9, pPAFAH FP inh 9, PAFAH1B2 inh -1, DSG3 Ab inh 91, PfM18AAP inh 2 and PAFAH1B3 inh -1.
For O=C(Nc1ccc(O)cc1)c1ccc2c(c1)C(=O)N(Cc1cccnc1)C2=O the results were PAFAH2 inh 2, pPAFAH FP inh 8, PAFAH1B2 inh -2, DSG3 Ab inh 91, PfM18AAP inh 4 and PAFAH1B3 inh -1.
`CCOc1cc(C(=O)OCC(=O)NC(C)c2ccccc2)ccc1OCC(=O)N1CCOCC1` (configuration not stated) gave PAFAH2 inh 92*, pPAFAH FP inh 6, PAFAH1B2 inh 8, DSG3 Ab inh 112, PfM18AAP inh 0, PAFAH1B3 inh 1 and PAFAH2 confirm 71*.
For CCn1nnc2cc(C(=O)N3CCC(C(=O)OC)CC3)ccc21 the results were PAFAH2 inh 6, pPAFAH FP inh 6, PAFAH1B2 inh 0, DSG3 Ab inh 114 and PAFAH1B3 inh 0.
Screening N#C/C(=N\Nc1cccc(C(F)(F)F)c1)C(=O)c1ccsc1 returned PAFAH2 inh 16, pPAFAH FP inh 37*, PAFAH1B2 inh 11, DSG3 Ab inh 116, PfM18AAP inh -7, PAFAH1B3 inh 7 and pPAFAH FP conf 29*.
COc1cccc(/C=N/Nc2ccc([N+](=O)[O-])cn2)c1O was read as PAFAH2 inh 5, pPAFAH FP inh 48*, PAFAH1B2 inh 2, DSG3 Ab inh 112, PfM18AAP inh 14, PAFAH1B3 inh -3 and pPAFAH FP conf 12.
Screening Cc1cc2c(cc1C)NC(=O)C(C)CN2 (configuration not stated) returned DSG3 Ab inh 96.
COc1cc(NS(=O)(=O)c2ccc(Nc3nc(-c4cccc([N+](=O)[O-])c4)cs3)cc2)nc(OC)n1 was read as PAFAH2 inh 43*, pPAFAH FP inh 47*, PAFAH1B2 inh 17, DSG3 Ab inh 96, PfM18AAP inh 2, PAFAH1B3 inh 16, pPAFAH FP conf 69* and PAFAH2 confirm 27.
`CC(C)(O)c1cc2ccc(C#Cc3ccsc3)cc2c(=O)o1` gave PAFAH2 inh -5, pPAFAH FP inh 5, PAFAH1B2 inh 2, DSG3 Ab inh 101 and PAFAH1B3 inh 6.
`CC1CCCC(NC(=O)COC(=O)c2ccccc2[N+](=O)[O-])C1C` (configuration not stated) gave PAFAH2 inh 65*, pPAFAH FP inh 7, PAFAH1B2 inh 6, DSG3 Ab inh 107, PfM18AAP inh -5, PAFAH1B3 inh 1 and PAFAH2 confirm 57*.
For Cc1c(NC(=O)/C(C#N)=C/c2ccc(-c3ccc(Cl)c(Cl)c3)o2)c(=O)n(-c2ccccc2)n1C the results were PAFAH2 inh -5, pPAFAH FP inh 12, PAFAH1B2 inh 3, DSG3 Ab inh 100, PfM18AAP inh -3 and PAFAH1B3 inh -10.
For COc1ccc(S(=O)(=O)Nc2c(C(=O)O)[nH]c3ccccc23)c(OC)c1 the results were PAFAH2 inh 6, pPAFAH FP inh 51*, PAFAH1B2 inh 12, PfM18AAP inh -3, PAFAH1B3 inh 9 and pPAFAH FP conf 5.
For O=C(COC(=O)/C=C/c1ccc(F)cc1)Nc1ccc(Cl)cn1 the results were PAFAH2 inh 30*, pPAFAH FP inh 2, PAFAH1B2 inh -2, DSG3 Ab inh 99, PfM18AAP inh -1, PAFAH1B3 inh 7 and PAFAH2 confirm 22.
O=C1C=C(Nc2ccc(Cl)cc2Cl)CC(c2ccco2)C1 (configuration not stated) was read as PAFAH2 inh 45*, pPAFAH FP inh 19, PAFAH1B2 inh 5, DSG3 Ab inh 100, PfM18AAP inh 7, PAFAH1B3 inh -2 and PAFAH2 confirm 37*.
Screening CN1CCN(S(=O)(=O)c2ccc(NN)nc2)CC1 returned PAFAH2 inh -2, pPAFAH FP inh 3, PAFAH1B2 inh 6, DSG3 Ab inh 99 and PAFAH1B3 inh 6.
`O=C(COC(=O)C1=COCCO1)Nc1cc(Cl)c(Cl)cc1Cl` gave PAFAH2 inh 38*, pPAFAH FP inh 2, PAFAH1B2 inh 1, DSG3 Ab inh 103, PAFAH1B3 inh 2 and PAFAH2 confirm 33*.
For COc1ccc(C(=O)OCC(=O)c2c[nH]c3ccccc23)cc1OC the results were PAFAH2 inh 47*, pPAFAH FP inh -2, PAFAH1B2 inh 4, DSG3 Ab inh 145, PAFAH1B3 inh 0 and PAFAH2 confirm 44*.
For O=C(NCCCN1CCOCC1)c1ccc(Cl)c([N+](=O)[O-])c1 the results were pPAFAH FP inh 5 and DSG3 Ab inh 97.
For CSc1nc(N)nc2c1ncn2CC(=O)N[C@H](CO)Cc1c[nH]c2ccccc12 the results were PAFAH2 inh 38*, pPAFAH FP inh 3, PAFAH1B2 inh 7, DSG3 Ab inh 97, PAFAH1B3 inh -1 and PAFAH2 confirm 3.
`CC(=O)Nc1ccc(NCc2cccs2)cc1` gave PAFAH2 inh -7, pPAFAH FP inh -1, PAFAH1B2 inh 6, DSG3 Ab inh 96, PfM18AAP inh 7 and PAFAH1B3 inh 1.
S=C(Nc1ccc2[nH]ccc2c1)NC1CCCCC1 was read as PAFAH2 inh 6, pPAFAH FP inh 8, PAFAH1B2 inh 1, PfM18AAP inh -6 and PAFAH1B3 inh 3.
Screening CCOCc1c(C(=O)OCC(=O)Nc2ccc(C)c(S(=O)(=O)N(C)C)c2)oc2ccccc12 returned PAFAH2 inh 58*, pPAFAH FP inh 2, PAFAH1B2 inh 6, DSG3 Ab inh 100, PfM18AAP inh -9, PAFAH1B3 inh 4 and PAFAH2 confirm 45*.

Compound activity from PubChem.
